# Measured values published in PubChem BioAssay AID488890 (Southern Research Specialized Biocontainment Screening …, 2010).
# Among all 320,000 compounds or so, about 1,300 (0.41%) were called active. Not shown: some 3% with an inconclusive outcome. The rule behind the calls is not given here. Not all results are given here. Results with a measured potency or affinity are listed apart.
# Test: growth inhibition of non-replicating M. tuberculosis (AID 488890);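 note: plate controls were DMSO cells for no effect and high antibiotic wells for full effect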
# Conditions: Mycobacterium tuberculosis non-replicating, at 25 µM, stronger effect = higher value
row,SMILES,inhibition
1,COc1ccc2cc(C3CC(c4cccs4)=NN3C(C)=O)c(Cl)nc2c1 (stereo not given),-4.81%
2,CCCCc1nc2c(=O)[nH]c3ccccc3c2o1,-16.6%
3,CCCc1nc2c(=O)[nH]c3ccccc3c2o1,-9.47%
4,CNCc1ccccc1Sc1ccc(O)c(O)c1,33.3%
5,CNCc1ccccc1Sc1cccc(O)c1,-3.89%
6,CC(=O)NCCOc1ccc2oc3ccccc3c2c1,5.68%
7,O=C(O)COc1ccc2oc3ccccc3c2c1,3.49%
8,COc1ccc(CCNC(=O)COc2ccc(-c3ccc(C#N)cc3)cc2)cc1,72.4%
9,CC(=O)Nc1ccc(NC(=O)COc2ccc(-c3ccc(C#N)cc3)cc2)cc1,-7.55%
10,CC(C)N(Cc1ccccc1)C(=O)CC(=O)N(Cc1ccccc1)C(C)C,6.28%
11,CCc1ccc(-c2cc(C)no2)cc1S(=O)(=O)Nc1cc(C)ccn1,-1.42%
12,CCOC(=O)N1CCN(C(=O)CN(C)S(=O)(=O)c2ccc(Cl)cc2)CC1,-17.1%
13,CSCCC(NC(=O)c1ccco1)C(=O)NC1CCCCCC1 (stereo not given),-8.42%
14,Cc1cc(Nc2nc3ccccc3nc2Cl)n(-c2ccccc2)n1,8.46%
15,CC(C)(O)C(=O)NNC(=S)NCc1ccco1,-2.82%
16,CC(C)(C)NC(=S)NCc1ccco1,-18.9%
17,COc1ccc(/C=N/NC(=O)c2cccs2)c2ccccc12,76.3%
18,CCOC(=O)CCCNC(=O)COC(=O)c1ccc(O)cc1,-2.65%
19,CCOC(=O)CCCNC(=O)COC(=O)c1cc(C)cc(C)c1,-5.81%
20,COc1ccc(S(=O)(=O)NCC2CCCN(Cc3ccc(C)o3)C2)cc1 (stereo not given),8.61%
21,COc1ccc(C(=O)N2CCN(CCNC(=O)C(=O)Nc3ccc(F)cc3)CC2)cc1OC,-5.42%
22,CC(C)NCC(=O)C12CC3CC(CC(C3)C1)C2,-12.5%
23,COc1ccc(C(=O)COC(=O)CCc2nc3ccccc3[nH]c2=O)cc1Br,5.73%

row,SMILES,inhibition
1,COC1CCCN(C(=O)c2ccc3oc(Cc4ccc(Cl)cc4)nc3c2)C1 (stereo not given),23.6%
2,CCN(CC)c1ccc(CNCc2cccs2)cc1,6.27%
3,O=C(COc1ccccc1)NNC(=O)c1cc2ccccc2oc1=O,10.5%
4,COc1ccc2oc(=O)c(C(=O)NC(C)c3ccccc3)cc2c1 (stereo not given),16.5%
5,CC(NC(=O)c1cc(Br)ccc1Cl)c1ccccc1 (stereo not given),0.91%
6,COc1cccc2cc(C(=O)NC(C)c3ccccc3)c(=O)oc12 (stereo not given),26.4%
7,Cc1ccc(C(C)NC(=O)c2ccco2)cc1C (stereo not given),71.1%
8,Cc1cc(C)cc(OCC(=O)NNC(=O)c2cc3ccccc3o2)c1,-4.01%
9,CC(NC(=O)c1cc(Br)ccc1Br)c1ccccc1 (stereo not given),-17.5%
10,CC(=O)OCCNC(=O)c1cc2ccccc2oc1=O,-10.9%
11,Cc1ccccc1CS(=O)(=O)CCC(=O)NCCCN1CCOCC1,-2.86%
12,CCN(CC)CCNC(=O)c1ccc(NC(=O)c2cc(-c3ccco3)nc3ccccc23)cc1,4.2%
13,O=C(CCc1ccccc1)Nc1cc(NC(=O)CCc2ccccc2)cc(C(=O)O)c1,-12.7%
14,COc1ccc(C(=O)Nc2ccccc2NC(=O)c2ccc(OC)cc2)cc1,-3.72%
15,COc1ccc(-c2nc(-c3cccs3)no2)cc1,24.2%
16,COc1ccc(/C=N/c2nc3ccccc3n2CCN2CCCCC2)cc1OC,4.24%
17,Cc1ccc(S(=O)(=O)N2CCOC2CNC(=O)C(=O)NCCN(C)C)cc1 (stereo not given),-4.76%
18,CCN(C(=O)COC(=O)c1ccc(Cl)cc1N)C1CCCCC1,30.8%
19,O=c1c2cc([N+](=O)[O-])cc([N+](=O)[O-])c2[nH]n1-c1ccccc1,5.65%
20,COc1ccc(CNC(=O)C/C(C)=N/NC(=O)COc2cccc(C)c2)cc1,-10.6%
21,CC(=NNC(=O)COc1cccc(C)c1)c1cccnc1,2.36%
22,O=S(=O)(Nc1ccc2c3c(cccc13)CC2)c1ccc(F)cc1,21.3%
23,O=S(=O)(Nc1c(O)ccc2ccccc12)c1ccc(F)cc1,-1.3%

row,SMILES,inhibition
1,O=C(COc1ccc(Br)cc1)Nc1ccccc1N1CCCC1,26.6%
2,CCn1c(NC2CCCCC2)nc2ccccc21,8.52%
3,O=C(Nc1nc2ccccc2n1Cc1ccccc1)c1ccc(COc2ccccc2[N+](=O)[O-])o1,-4.43%
4,CCn1c(NC(=S)Nc2ccccc2)nc2ccccc21,57.9%
5,CCn1c(NC(=O)c2ccc(COc3ccc(C)cc3[N+](=O)[O-])o2)nc2ccccc21,14%
6,CCn1c(-c2nonc2NC(=O)c2ccccc2)nc2ccccc21,3.27%
7,CCn1c(NC(=O)Nc2ccccc2OC)nc2ccccc21,43%
8,CCn1c(CNC(=O)c2ccccc2)nc2ccccc21,2.98%
9,CN(C)CCCn1c(NC(=O)C2CCCCC2)nc2ccccc21,24.1%
10,COc1ccc(C(C)(C)NC(=O)C2CCC(=O)N(C3CCCC3)C2)cc1OC (stereo not given),1.54%
11,O=C(O)c1cc(-c2ccc(Cl)cc2)n(-c2ccc(Cl)cc2)n1,28.3%
12,O=C(COC(=O)c1ccc(OC(F)F)cc1)Nc1cccc(S(=O)(=O)NC2=NCCC2)c1,-15.4%
13,CN(C)S(=O)(=O)N1CCC(Oc2ccc(C(=O)N3C[C@H]4CC[C@H]3C4)cc2)CC1,-6.7%
14,O=C(CCS(=O)(=O)Cc1ccccc1)NCC1CCCO1 (stereo not given),-2.41%
15,CNC(=O)n1cc(C)c(-c2cccs2)n1,3.54%
16,O=C(NCc1cccnc1)C1CCC(CNS(=O)(=O)c2cccc3nsnc23)CC1 (stereo not given),-1.6%
17,CCOc1cc(S(=O)(=O)NC2CCCCC2)ccc1F,22.4%
18,C=CCn1c(SCC(=O)Nc2ccc(C(=O)O)cc2)nc2scc(-c3ccccc3)c2c1=O,6.43%
19,O=C(Nc1nc2ccccc2n1CCN1CCOCC1)c1ccccc1,78.5%
20,CCn1c(/C=N/Nc2ccc(C(=O)O)cc2)nc2ccccc21,5.68%
21,CCn1c(C)nc2cc(C(=O)N/N=C/c3ccc(OC)cc3)ccc21,-1.99%
22,Cn1c(CCNC(=O)c2ccccc2)nc2ccccc21,-11.6%
23,Cn1c(NC(=O)c2cccnc2)nc2ccccc21,74.7%

row,SMILES,inhibition
1,CCCn1c(CNC(=O)c2ccccc2)nc2ccccc21,1.31%
2,Cc1ccc(-n2nc3c(=O)n(CCCC(=O)NCc4ccc(Cl)cc4)nc(C)c3c2C)cc1,52.4%
3,Cc1ccc(C(C(=O)NC2CCCC2)N(C(=O)c2csnn2)c2ccccc2)o1 (stereo not given),9.58%
4,O=[N+]([O-])c1cccc(/C=N\N2CCN(Cc3ccccc3Cl)CC2)c1,-2.97%
5,O=C(COc1ccc(Br)cc1)N1CCC(c2ccccc2)C1 (stereo not given),68%
6,COC(=O)C1(C)CN(S(=O)(=O)c2ccc(C)cc2)c2cc(OC)ccc2C1=O (stereo not given),35.5%
7,Cc1cc(Sc2ccc([N+](=O)[O-])cn2)ccc1Br,12.1%
8,O=[N+]([O-])c1ccc(Oc2cccc(C(F)(F)F)c2)nc1,65.4%
9,CC1=NCCN1S(=O)(=O)c1ccc(Br)c(C)c1,1.05%
10,O=S(=O)(c1cccc(C(F)(F)F)c1)c1ccc(O)cn1,0.61%
11,CCOc1ccc(CCNC(=O)COC(=O)Cn2cnc3ccccc3c2=O)cc1OCC,18.2%
12,COc1ccccc1CNC(=O)COC(=O)COc1ccccc1Cc1ccccc1,25.1%
13,O=C(Nc1cccc(-n2cnnn2)c1)c1ccoc1COc1ccc(Cl)cc1,5.71%
14,CSc1ccccc1C(=O)C1CCCN(S(=O)(=O)c2c(C)noc2C)C1 (stereo not given),-0.64%
15,Cc1ccc(Nc2c(-c3ccco3)nc3ccccn23)cc1,43.3%
16,c1ccc(Nc2c(-c3ccco3)nc3ccccn23)cc1,43.1%
17,CCOc1ccc(S(=O)(=O)N(CC(=O)NCc2cccnc2)c2ccc(F)cc2)cc1,1.08%
18,CCN(C[C@H]1N[C@@](CC)(C(=O)OC)[C@H]2C(=O)N(C)C(=O)[C@@H]12)C(=O)Nc1ccc(C)cc1,3.1%
19,O=C1c2ccccc2NC(c2ccc3c(c2)OCCO3)N1c1ccc2c(c1)OCCO2 (stereo not given),29.3%
20,O=C(O)C1CC(=O)N(c2ccc3c(c2)OCCO3)C1 (stereo not given),-10.2%
21,CN1CCN(c2ccc(CNC(=O)c3ccc4c(c3)OCCO4)cc2)CC1,-0.49%
22,Cc1cc(Cl)ccc1NC(=O)COC(=O)c1nc2nccc(C)n2n1,-0.03%
23,COc1cc2c(cc1OC)CN(CCOc1ccc(Br)cc1)CC2,17.6%

row,SMILES,inhibition
1,O=C(CCN1CCOCC1)c1ccccc1,75.5%
2,CC(CN1CCCC1)OC(=O)c1ccc(Br)cc1 (stereo not given),-10.6%
3,O=C(CN1CCOCC1)c1ccc(Br)cc1,61.8%
4,O=C(NCCCN1CCOCC1)c1ccc(Br)cc1,17.1%
5,CC(CN1CCOCC1)OC(=O)c1ccccc1 (stereo not given),-8.24%
6,O=C(NCCN1CCOCC1)c1ccc(Cl)cc1,-1.14%
7,COc1cc2c(cc1OC)CN(C(=O)CCC(=O)c1ccc(F)cc1)CC2,19.6%
8,O=C(CCc1ccccc1)Nc1ccccc1F,18.9%
9,COc1ccccc1N(C(=O)CNC(=O)c1ccco1)C(C(=O)NC1CCCC1)c1ccncc1 (stereo not given),2.47%
10,CSc1cccc(NC(=O)CCNS(=O)(=O)c2ccc3[nH]c(=O)oc3c2)c1,-8.71%
11,O=C(NCCCN1CCOCC1)c1cc2c([nH]c3ccccc32)c(-c2cccc(Br)c2)n1,77.1%
12,CN=C1S/C(=C/c2cn(CC(=O)OC)c3ccccc23)C(=O)N1C,47.1%
13,O=C(O)C1CC(=O)N(CCOc2ccccc2)C1 (stereo not given),-0.16%
14,CC1CCC(NC(=O)CCNC(=O)c2ccc(Br)cc2)CC1 (stereo not given),67.6%
15,Cn1cnnc1Sc1ccc(C(=O)NCCC23CC4CC(CC(C4)C2)C3)cc1[N+](=O)[O-],33.9%
16,COc1ccc(C(C)C)cc1S(=O)(=O)NCC1CCCO1 (stereo not given),16%
17,CC1CCCN(CCOc2ccc(Br)cc2)C1 (stereo not given),16.9%
18,CC1CCCN(CCC(=O)Nc2ccc(Br)cc2)C1 (stereo not given),10.6%
19,COc1ccc(OC)c2c1CC(C)(C)NC2=O,-28.9%
20,COc1ccc(/C=C2\SC(=S)N(CCCC(=O)Nc3ccc(O)cc3)C2=O)cc1,53.3%
21,COc1ccc(/C=C2/SC(=S)N(CCCC(=O)Nc3ccc(O)cc3)C2=O)cc1,71.1%
22,Cc1ccc(S(=O)(=O)CCC(=O)Oc2ccc3c(C)cc(=O)oc3c2)cc1,6.87%
23,CC(C)CNC(=O)N1c2ccccc2Sc2ccccc21,30.4%
